From PubChem BioAssay
Activity calls are given as the source filed them. Unless noted, how the calls were made is not given here.

Experiments:
[1] = compound effects on lung adenocarcinoma cell viability – A549, calcein-AM fluorescence, 48 h, basal, profiling panel (AID 1162); settings: higher = more signal; further: test concentration not given here
[2] = compound effects on differentiated 3T3-L1 adipocyte viability – cell-based, 3T3-L1 adipocytes, calcein-AM fluorescence, 48 h, basal, profiling panel (AID 1163); settings: 3T3-L1 adipocytes viability, higher = more signal; further: test concentration not given here
[3] = compound effects on hepatocellular carcinoma cell viability – HepG2, calcein-AM fluorescence, 48 h, basal, profiling panel (AID 1164); settings: higher = more signal; further: test concentration not given here
[4] = compound effects on multiple myeloma cell viability – MM1S, calcein-AM fluorescence, 48 h, basal, profiling panel (AID 1165); settings: higher = more signal;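 further: viability of MM1S multiple myeloma cells under basal unstimulated conditions; test concentration not given here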
[5] = calcein-AM signal in unstimulated myeloma cells – cell-based, calcein-AM fluorescence, 48 h, PK04 Diversity Set, profiling panel (AID 1166); settings: RPMI8226 myeloma viability, higher = more signal;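 further: cells grown under basal conditions without added stimulus; test concentration not given here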
[6] = JC-1 mitochondrial signal, unstimulated HepG2 cells – cell-based, JC-1 fluorescence, 24 h, 100 nL compound, profiling panel (AID 1167); settings: HepG2 mitochondrial potential, higher = more signal; further: test concentration not given here
[7] = JC-1 mitochondrial signal, unstimulated adipocytes – cell-based, JC-1 fluorescence, 3T3-L1 adipocytes, 24 h, 100 nL compound, profiling panel (AID 1168); settings: JC-1 mitochondrial fluorescence, higher = more signal, called active from +8 up or from −8 down; further: test concentration not given here
[8] = JC-1 mitochondrial signal, unstimulated myeloma cells – cell-based, JC-1 fluorescence, RPMI8226, 24 h, 100 nL compound, profiling panel (AID 1169); settings: JC-1 mitochondrial potential fluorescence, higher = more signal; further: test concentration not given here
[9] = JC-1 mitochondrial signal, unstimulated MM1S myeloma – cell-based, JC-1 fluorescence, 24 h, 100 nL compound, profiling panel (AID 1170); settings: MM1S mitochondrial potential, higher = more signal; further: test concentration not given here
[10] = resazurin metabolic signal in A549 cells – cell-based, resazurin fluorescence, 24 h, PK04 Diversity Set, profiling panel (AID 1171); settings: A549 viability, higher = more signal, called active from +8 up or from −8 down; further: test concentration not given here
[11] = resazurin metabolic signal in HepG2 cells – cell-based, resazurin fluorescence, 24 h, PK04 Diversity Set, profiling panel (AID 1172); settings: HepG2 viability, higher = more signal; further: test concentration not given here
[12] = budding yeast growth changes without added modifier – OD600, strain BY4716, 24 h, basal condition, primary screen (AID 1173); settings: S. cerevisiae BY4716 growth, OD600, 24 h; higher = more signal, called active from +8 up or from −8 down
[13] = viability profiling in MM1S myeloma cells – cell-based, resazurin fluorescence, basal, 24 h, PK04 Diversity Set, profiling panel (AID 1174); settings: higher = more signal, called active from +8 up or from −8 down; further: test concentration not given here
[14] = target: Dihydroorotate dehydrogenase (quinone), mitochondrial (Plasmodium falciparum (isolate 3D7)) (UniProt Q08210); assay: inhibition of P. falciparum DHODH – biochemical, C-terminal His tag, absorbance 600 nm, primary screen (AID 1175); settings: PfDHODH enzyme, DCIP absorbance 600 nm; higher = more signal, called active from +8 up or from −8 down;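 further: recombinant parasite enzyme with a five histidine tag at its C terminus; test concentration not given here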
[15] = inhibition of PAO1 biofilm formation – strain PAO1, LB-PBS medium, absorbance 600 nm, primary screen (AID 1176); further: test concentration not given here; settings: P. aeruginosa PAO1 growth/biofilm, A600, 12 h; higher = more signal
[16] = growth modulation of vineyard yeast isolate – strain RM11-1a, OD600, basal, 24 h, primary screen (AID 1177);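 further: cultures grown under basal conditions with no added stressor; test concentration not given here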; settings: S. cerevisiae RM11-1a growth, OD600, 24 h; higher = more signal, called active from +8 up or from −8 down
[17] = growth of efflux-deficient E. coli DRC39 – strain DRC39, OD650, 24 h, E. coli filamentation inducers, primary screen (AID 1178);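 further: growth measured as culture turbidity by optical density at 650 nm; test concentration not given here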; settings: E. coli DRC39 acrAB, higher = more signal, called active from +8 up or from −8 down
[18] = growth of efflux-deficient E. coli DRC39 – strain DRC39, OD650, 48 h, E. coli filamentation inducers, primary screen (AID 1179);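 further: screen aims at cell division blockers that make cells filament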; settings: E. coli DRC39 delta-acrAB growth, higher = more signal, called active from +8 up or from −8 down
[19] = viability profiling in RPMI8226 myeloma cells – cell-based, resazurin fluorescence, basal, 24 h, PK04 Diversity Set, profiling panel (AID 1180); settings: higher = more signal;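 further: RPMI8826 multiple myeloma cell line at 5000 cells per well; test concentration not given here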
[20] = target: E3 ubiquitin-protein ligase XIAP (Homo sapiens) (UniProt P98170); assay: small molecules binding XIAP protein – biophysical, small-molecule microarray, fluorescence 635 nm, primary screen (AID 1181); settings: higher = more signal;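 further: score merges 667 nm emission and signal to noise over triplicate slides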
E3 ubiquitin-protein ligase XIAP (Homo sapiens), sequence (P98170 whole entry, looked up): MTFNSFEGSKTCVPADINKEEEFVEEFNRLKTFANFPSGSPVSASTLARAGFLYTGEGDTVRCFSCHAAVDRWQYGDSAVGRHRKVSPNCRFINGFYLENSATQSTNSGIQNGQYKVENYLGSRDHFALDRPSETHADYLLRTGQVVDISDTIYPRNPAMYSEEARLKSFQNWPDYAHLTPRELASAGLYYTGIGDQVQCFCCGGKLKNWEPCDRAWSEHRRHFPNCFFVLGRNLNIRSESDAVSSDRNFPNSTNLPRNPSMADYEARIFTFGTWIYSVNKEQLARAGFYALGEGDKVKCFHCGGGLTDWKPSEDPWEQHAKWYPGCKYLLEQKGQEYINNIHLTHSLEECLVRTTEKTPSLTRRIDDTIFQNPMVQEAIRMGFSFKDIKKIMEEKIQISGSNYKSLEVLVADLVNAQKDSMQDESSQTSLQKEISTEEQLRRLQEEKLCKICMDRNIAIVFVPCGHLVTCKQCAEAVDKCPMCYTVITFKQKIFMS

Dihydroorotate dehydrogenase (quinone), mitochondrial (Plasmodium falciparum (isolate 3D7)), sequence (Q08210 whole entry, looked up): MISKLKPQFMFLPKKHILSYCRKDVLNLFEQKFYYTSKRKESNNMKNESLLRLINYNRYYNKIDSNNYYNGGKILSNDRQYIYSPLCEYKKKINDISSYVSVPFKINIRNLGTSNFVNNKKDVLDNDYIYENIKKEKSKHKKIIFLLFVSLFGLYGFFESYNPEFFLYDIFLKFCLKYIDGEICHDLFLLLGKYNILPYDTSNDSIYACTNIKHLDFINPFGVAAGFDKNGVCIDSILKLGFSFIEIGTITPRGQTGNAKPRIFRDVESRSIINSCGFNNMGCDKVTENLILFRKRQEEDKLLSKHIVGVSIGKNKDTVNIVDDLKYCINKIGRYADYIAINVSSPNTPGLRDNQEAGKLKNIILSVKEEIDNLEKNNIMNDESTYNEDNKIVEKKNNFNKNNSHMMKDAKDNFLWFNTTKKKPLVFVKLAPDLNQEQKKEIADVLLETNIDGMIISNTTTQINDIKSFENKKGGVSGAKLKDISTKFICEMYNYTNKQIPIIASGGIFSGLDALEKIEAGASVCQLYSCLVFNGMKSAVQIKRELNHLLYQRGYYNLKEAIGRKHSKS

SMILES: COCCCNC(=O)[C@]1(CCS(=O)(=O)c2ccccc2)N=C(c2ccc(OCCCO)cc2)O[C@@H]1c1ccccc1CN=[N+]=[N-]
- z-score [1]: 1.61
- z-score [2]: 0.652
- z-score [3]: 1.15
- z-score [4]: 0.114
- z-score [5]: 0.0901
- z-score [6]: 0.542
- z-score [7]: 0.482 (inactive)
- z-score [8]: -0.393
- z-score [9]: -1.34
- z-score [10]: -0.97 (inactive)
- z-score [11]: -0.776
- z-score [12]: 1.67 (inactive)
- z-score [13]: -3.5 (inactive)
- composite z-score [14]: 0.36 (inactive)
- z-score [15]: 0.438 (inactive)
- z-score [16]: 1.62 (inactive)
- z-score [17]: 0.0971 (inactive)
- z-score [18]: 0.748 (inactive)
- z-score [19]: -0.601
- composite z-score [20]: 0.481

SMILES: COC(=O)c1c2oc(c1C(=O)OC)C(=O)N(C)Cc1cn(nn1)C[C@H](Cc1ccccc1)NC(=O)N[C@H](CO)CC2
- z-score [1]: -0.145
- z-score [2]: 0.129
- z-score [3]: -0.0951
- z-score [4]: 0.273
- z-score [5]: -0.743
- z-score [6]: -0.649
- z-score [7]: -0.164 (inactive)
- z-score [8]: 0.256
- z-score [9]: -0.31
- z-score [10]: -0.213 (inactive)
- z-score [11]: -0.356
- z-score [12]: 0.415 (inactive)
- z-score [13]: -0.286 (inactive)
- composite z-score [14]: 0.31 (inactive)
- z-score [15]: 0.0914 (inactive)
- z-score [16]: 1.2 (inactive)
- z-score [17]: -0.499 (inactive)
- z-score [18]: -0.913 (inactive)
- z-score [19]: -0.139
- composite z-score [20]: -0.0559

SMILES: O=C(N1CCCCC1)[C@@]1(CCS(=O)(=O)c2ccccc2)COC(c2ccc(OCCCO)cc2)=N1
- z-score [1]: 0.606
- z-score [2]: -0.609
- z-score [3]: 0.299
- z-score [4]: -1.03
- z-score [5]: 0.0963
- z-score [6]: 0.147
- z-score [7]: -0.328 (inactive)
- z-score [8]: -1.13
- z-score [9]: -1.16
- z-score [10]: 0.327 (inactive)
- z-score [11]: -0.27
- z-score [12]: -0.22 (inactive)
- z-score [13]: -1.52 (inactive)
- composite z-score [14]: -0.0606 (inactive)
- z-score [15]: 0.258 (inactive)
- z-score [16]: -0.008 (inactive)
- z-score [17]: 0.196 (inactive)
- z-score [18]: 0.21 (inactive)
- z-score [19]: -0.675
- composite z-score [20]: 0.0942

SMILES: C[C@@H]1NC(=O)[C@@]23C(=O)N[C@@H](Cc4ccccc4)C2[C@H](C)[C@@]2(C)O[C@H]2C3/C=C/C/C=C\CNC(=O)[C@@H]2CCCN2C1=O (stereo not given in full)
- z-score [1]: -0.143
- z-score [2]: 0.389
- z-score [3]: -0.0552
- z-score [4]: 0.37
- z-score [5]: -0.0448
- z-score [6]: -0.175
- z-score [7]: 1.19 (inactive)
- z-score [8]: 0.632
- z-score [9]: -0.0219
- z-score [10]: 0.247 (inactive)
- z-score [11]: -0.289
- z-score [12]: -0.963 (inactive)
- z-score [13]: -0.737 (inactive)
- composite z-score [14]: -0.972 (inactive)
- z-score [15]: 1.28 (inactive)
- z-score [16]: -0.142 (inactive)
- z-score [17]: -0.4 (inactive)
- z-score [18]: -0.188 (inactive)
- z-score [19]: -0.0461
- composite z-score [20]: -0.102

SMILES: COCCOC(=O)N1C(=O)[C@@]2(c3cc(C#CC4=CCCCC4)ccc31)[C@H](C(=O)N1CCCCCCC1)[C@H]1C(=O)O[C@H](c3ccccc3)[C@H](c3ccccc3)N1[C@@H]2c1ccc(O)cc1
- z-score [1]: 0.868
- z-score [2]: 0.936
- z-score [3]: 0.474
- z-score [4]: -0.625
- z-score [5]: -0.593
- z-score [6]: -0.239
- z-score [7]: 1.02 (inactive)
- z-score [8]: -0.386
- z-score [9]: -0.272
- z-score [10]: -1.09 (inactive)
- z-score [11]: 0.0166
- z-score [12]: 0.566 (inactive)
- z-score [13]: 0.0499 (inactive)
- composite z-score [14]: -1.67 (inactive)
- z-score [15]: 1.51 (inactive)
- z-score [16]: 0.396 (inactive)
- z-score [17]: -0.698 (inactive)
- z-score [18]: -0.863 (inactive)
- z-score [19]: -0.258
- composite z-score [20]: -0.0025

SMILES: O=C1OCC=C[C@H]2OC34C=CCN(Cc5ccccc5)C(=O)[C@H]3N(CCCCCCO)C(=O)[C@@H]4[C@@H]12 (stereo not given in full)
- z-score [1]: 0.131
- z-score [2]: 0.98
- z-score [3]: -0.246
- z-score [4]: 1.62
- z-score [5]: 0.659
- z-score [6]: -0.1
- z-score [7]: -0.173 (inactive)
- z-score [8]: -0.822
- z-score [9]: -0.566
- z-score [10]: 0.776 (inactive)
- z-score [11]: 1.07
- z-score [12]: -0.296 (inactive)
- z-score [13]: 1.59 (inactive)
- composite z-score [14]: -1.65 (inactive)
- z-score [15]: 0.0683 (inactive)
- z-score [16]: -0.739 (inactive)
- z-score [17]: 0.693 (inactive)
- z-score [18]: 0.415 (inactive)
- z-score [19]: 0.517
- composite z-score [20]: 0.052

SMILES: C[N+](C)(C)CCCCCCNC(=O)[C@H]1C[C@H]2C(=O)NCC(=O)N2[C@H]1c1ccc(O)cc1
- z-score [1]: -0.93
- z-score [2]: -0.313
- z-score [3]: -0.799
- z-score [4]: -1.17
- z-score [5]: -0.121
- z-score [6]: -1.71
- z-score [7]: -0.159 (inactive)
- z-score [8]: 0.0729
- z-score [9]: -0.235
- z-score [10]: 0.14 (inactive)
- z-score [11]: 0.767
- z-score [12]: -0.275 (inactive)
- z-score [13]: -0.301 (inactive)
- composite z-score [14]: -0.435 (inactive)
- z-score [15]: 0.823 (inactive)
- z-score [16]: 0.0387 (inactive)
- z-score [17]: -0.298 (inactive)
- z-score [18]: -0.785 (inactive)
- z-score [19]: -0.116
- composite z-score [20]: 0.175

SMILES: CN(C)C(=O)[C@]1(CCS(=O)(=O)c2ccccc2)N=C(c2ccc(OCCCO)cc2)O[C@@H]1c1ccccc1N=[N+]=[N-]
- z-score [1]: 1.12
- z-score [2]: 0.503
- z-score [3]: 0.591
- z-score [4]: -0.133
- z-score [5]: 0.517
- z-score [6]: 0.621
- z-score [7]: -0.00563 (inactive)
- z-score [8]: -1.18
- z-score [9]: -0.809
- z-score [10]: -0.859 (inactive)
- z-score [11]: -0.622
- z-score [12]: -0.0799 (inactive)
- z-score [13]: -0.99 (inactive)
- composite z-score [14]: 1.05 (inactive)
- z-score [15]: 0.218 (inactive)
- z-score [16]: 0.386 (inactive)
- z-score [17]: 0.292 (inactive)
- z-score [18]: 0.393 (inactive)
- z-score [19]: -1.01
- composite z-score [20]: 0.273

SMILES: COC(=O)c1ccc([C@H](NC(=O)c2ccco2)[C@]2(C)C[C@H]2C2CCCCC2)cc1
- z-score [1]: -1.13
- z-score [2]: -1.2
- z-score [3]: -2.43
- z-score [4]: -2.65
- z-score [5]: -3.28
- z-score [6]: -2.5
- z-score [7]: -1.02 (inactive)
- z-score [8]: -0.89
- z-score [9]: -1.12
- z-score [10]: -2.55 (inactive)
- z-score [11]: -2.18
- z-score [12]: 1.23 (inactive)
- z-score [13]: -0.806 (inactive)
- composite z-score [14]: -0.751 (inactive)
- z-score [15]: 0.619 (inactive)
- z-score [16]: 0.158 (inactive)
- z-score [17]: -0.827 (inactive)
- z-score [18]: -0.565 (inactive)
- z-score [19]: -2.26
- composite z-score [20]: -0.0668
